# Only some compounds are listed: those with a hit (about 12% of all), similar ones and a draw of the others.
# BAZ2B block = BAZ2B (human) inhibition | Q9UIF8 | AlphaScreen BAZ2B-H3K14Ac peptide displacement | Potency, µM (series often up to 114 µM), for the others: at the highest dose activity change, negative = inhibition, most hits filed as inhibitors | 360,000 tested, 4.4% active | AID 504333; note: % is set by controls: 0 for no effect and ±100 for the full control effect; nearly all actives have a fitted effect of over 60% in size
#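 AlphaScreen luminescence quantifies BAZ2B engagement of H3K14Ac peptide; the protein and biotinylated peptide are both at 50 nM final, buffer PBS pH 7.4 with 0.01% Tween-20, all steps at room temperature.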
# TDP1 inh = TDP1 (human) enzyme inhibition. Q9NUW8. recombinant TDP1, AlphaScreen DNA substrate cleavage. Potency, µM (highest dose often 130 µM), for the others: at the highest dose activity change, negative = inhibition, usual class: inhibitors. 350,000 tested, 0.28% active. AID 485290; note: % is set by controls: 0 for no effect and ±100 for the full control effect; nearly all actives have a fitted effect of over 40% in size
#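 Steps: enzyme plus compound, 15 min RT; add biotin/phosphotyrosine-FITC oligonucleotide (15 nM final), react 5 min; add donor/acceptor beads (10 ug/ml final), 10 min; read AlphaScreen. Tdp1 at 1 nM final.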
# HP1b binding inh = HP1-beta chromodomain-methylated histone interaction inhibition; P83916; Potency, µM (series often up to 114 µM), for the others: at the top dose activity change, negative = inhibition, hits mostly inhibitors; 390,000 tested, 0.56% active; AlphaScreen HP1-beta / biotin-H3K9me3 peptide binding; AID 540317; note: nearly all actives have a fitted effect of over 70% in size
#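 AlphaScreen: HP1-beta (50 nM) preformed 30 min with biotin-H3(1-18)K9me3 peptide (50 nM) in PBS pH 7.4, 0.01% Tween-20. Compound added for 30 min at RT, then streptavidin donor/nickel chelate acceptor beads (10 ug/mL) for 30 min.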
# JMJD2A Tudor inh = blocks the human JMJD2A Tudor domain; AlphaScreen JMJD2A-Tudor / H3K4me3 peptide binding; Potency, µM (series often up to 114 µM), without a hit: at the top dose activity change, negative = inhibition, hits mostly inhibitors; 390,000 tested, 4.4% active; O75164; note: % is set by controls: 0 for no effect and ±100 for the full control effect; nearly all actives have a fitted effect of over 50% in size
# G9a block = blocks human histone lysine methyltransferase G9a | Q96KQ7 | G9a H3K9 monomethylation, AlphaScreen, 2 h | Potency, µM (highest dose often 102 µM), for the others: at the highest dose activity, negative = inhibition, actives largely listed as inhibitors | 350,000 tested, 8.8% active; note: % is set by controls: 0 for no effect and ±100 for the full control effect; nearly all actives have a fitted effect of over 75% in size
#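 G9a (20 nM) preincubated 15 min RT with compounds, then 500 nM biotinylated H3K9 peptide and 20 uM SAM added; 2 h RT reaction. Monomethyl-H3K9 product detected by AlphaScreen with anti-H3K9me1 antibody, streptavidin donor and anti-rabbit IgG acceptor beads.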
# Sfp PPTase inh = Sfp phosphopantetheinyl transferase inhibition | Q9F4F7 | Biochemical Sfp PPTase activity, qHTS | Potency, µM, for inactives: largest response in the series, negative = inhibition, hits mostly inhibitors | 310,000 tested, 3.5% active;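 note: the enzyme is Sfp with the accession as filed and its product quenches rhodamine fluorescence; 0% = enzyme reaction without inhibitor and -100% = no enzyme wells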
#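 Buffer: 50 mM Hepes-Na pH 7.6, 10 mM MgCl2, 0.01% Nonidet P-40, 0.01% BSA. Enzyme 15 nM, pre-exposed to compound 15 min; substrates then added and fluorescence change tracked over 30 min.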
# The depositor's hits bear a star; ? = inconclusive; . = not tested or not shown; [ ] = remark or other dose. Calls come from the whole dose curve; as a rule, active = well fitted curve in the direction sought with a large enough effect; inconclusive = small, poorly fitted or top-dose-only effect, or another doubt; inactive = no such curve, though single readings can be large; an effect the other way counts as inactive or inconclusive. Potency is the fitted concentration of half-maximal effect.
SMILES,BAZ2B block,TDP1 inh,HP1b binding inh,JMJD2A Tudor inh,G9a block,Sfp PPTase inh
CC(CCc1ccccc1)NC(=O)COC(=O)c1cccc(N(C)C)c1 (centres undefined),-23%,.,4%,?,11%,-4%
Cc1cc(C(=O)Nc2cccc3ccccc23)c(C)o1,-18%,.,-14%,-22%,14%,5%
COc1ccc(NS(=O)(=O)c2cc(N)ccc2N2CCCC2)cc1,.,6%,?,56µM*,.,.
O=C(Nc1ccccc1)c1ccc(-c2ccc([N+](=O)[O-])cc2)o1,-11%,-17%[0.0935 µM],?,?,35µM*,50µM*
O=C1C(Cc2ccccc2)Nc2ncnc(N3CCOCC3)c2N1Cc1ccc(Cl)cc1 (centres undefined),-26%,.,18%,?,4.5µM*,.
CC(=O)Cc1nsc(Nc2ccccc2)n1,8%,0%,19%,1%,79µM*,0%
O=C(COC(=O)c1ccccc1OC(F)F)Nc1ccc2[nH]c(=O)[nH]c2c1,-6%,?,11%,-19%,40µM*,.
Cn1cnc(C(=O)N2CCN(c3ccccc3)CC2)c1C(=O)N1CCN(c2ccccc2)CC1,56µM*,1%,-17%,28µM*,-46%[2.33 µM],.
COc1ccc(CCN(Cc2cccs2)S(=O)(=O)c2ccc(-n3cnnn3)c(OC)c2)cc1OC,3%,-2%,33%,-20%,-2%[12.7 µM],19%
CCC(C)C(=O)Nc1nc(C)c(-c2csc(Nc3cc(Cl)ccc3OC)n2)s1 (centres undefined),?,3%,-22%,?,?,?
CCOC(=O)c1cc(C#N)c(=S)[nH]c1C,-25%,4%,23%,40µM*,10µM*,?
CC(=O)c1ccc(N2CCN(CC(=O)N(C3CC3)C3CCS(=O)(=O)C3)CC2)c(F)c1 (centres undefined),8%,1%,28%,3%,28%[12.7 µM],.
COc1cc(NC(=O)c2ccc3c(c2)OCO3)ccc1NC(=O)C(C)C,-1%,0%,?,79µM*,-6%,11%
Cc1cc(C)c(S(=O)(=O)N(C)CC(=O)NCCN2CCOCC2)c(C)c1,5%,.,15%,-11%,-10%,6%
COC(=O)c1ccc(/C=N/Nc2nc(C)c(C)s2)cc1,4%,6%,32%,-27%,.,0%
Cc1ccc(-c2csc(C3=C(O)CN(NC(=O)c4ccco4)C3=N)n2)cc1,1%,-14%,22%,-33%,3%,21%
NS(=O)(=O)c1ccc(NC(=S)N2CCN(Cc3ccc(Cl)c(Cl)c3)CC2)cc1,-38%,0%,17%,?,?,21%
Cc1ccc(NNC(=O)c2c(C)noc2C)cc1Cl,-11%,11%,68%,-10%,7.1µM*,-10%
Cc1ccc(NC2CCCN(C(=O)c3ccoc3C)C2)cc1C (centres undefined),?,6%,-9%,-24%,?,2%
COc1ccc(-c2nc(C#N)c(N3CCc4ccccc4C3)o2)cc1OC,7.1µM*,4%,-38%,?,28µM*,4%
Cc1ccc(NC(=O)CSc2nc(-c3ccco3)nc3cc(=O)[nH]n23)c(Cl)c1,45µM*,50µM*,26%,?,.,?
CC(c1n[nH]c(=S)n1-c1ccc(F)cc1)N1CCCCC1 (centres undefined),-3%,-3%,3%,?,35µM*,-2%
CCOC(=O)CNC(c1ccccc1)c1cc(Br)ccc1NC(=O)CCN1CCOCC1 (centres undefined),0%,5%,2%,-28%,?,16µM*
